In all, about 5,500 compounds went through this assay and about 2,000 (36%) were called active. Inconclusive results (about 18%) are left out. Cut-off read from the data, not from the text of the source: active = normalized growth mostly below about 0.91 (no sharp cut-off); inconclusive = no clear call, values can overlap the other calls; inactive = mostly above about 0.92. The list shows a part of the results.
Assay: chemical genetic growth profiling, strain panel (AID 1159580);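 note: tested at 20 µM; growth read once vehicle control cultures reached saturation at 30 °C; 1 = growth at the plate median or of vehicle wells; lower values mean less growth of the strain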
Conditions: S. cerevisiae deletion strains, growth OD
[1] = locus YAL040C, strain CLN3, hits give low values
[2] = locus YCL061C, strain MRC1 (second series), hits give low values
[3] = locus YER002W, strain NOP16, hits give low values
[4] = locus YMR263W, strain SAP30, hits give low values
[5] = locus YNL128W, strain TEP1, hits give low values
[6] = locus YNL175C, strain NOP13, hits give low values
[7] = locus YNL197C, strain WHI3, hits give low values
[8] = locus YNL224C, strain SQS1, hits give low values
[9] = locus YOR083W, strain WHI5 (second series), hits give low values

Measured: normalized growth

N=C(N)SCCc1cnc[nH]1
inactive: [1] 0.985 | [2] 0.988 | locus YDR363W, strain ESC2, hits give low values 1.01 | [3] 1.02 | locus YJR075W, strain HOC1, hits give low values 0.998 | [4] 0.979 | [5] 0.995 | locus YNL153C, strain GIM3, hits give low values 0.972 | [6] 0.992 | [7] 0.98 | [8] 0.991 | locus YNL322C, strain KRE1, hits give low values 0.979 | [9] 0.988 | locus YPL055C, strain LGE1, hits give low values 1

NCCC(=O)NCCc1cnc[nH]1
inactive: locus YAL013W, strain DEP1, hits give low values 1 | [1] 0.98 | [2] 0.997 | [3] 0.993 | locus YGR078C, strain PAC10, hits give low values 1.01 | [4] 1 | [5] 1.01 | [6] 0.966 | [7] 0.984 | [8] 0.998 | [9] 1 | locus YPL241C, strain CIN2, hits give low values 1.01
